This passage reports activity (Tm shift, normalised) results from PubChem BioAssay AID651658 (Broad Institute, 2012).

Molecules are shown by their SMILES. Screen size: about 340,000 compounds; about 5,100 (1.5%) were called active. The sample holds actives, similar compounds and a random draw of the others, so the mix is not that of the screen. Values without a mark were called inactive.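 The calls were made as follows: active = mean Tm shift, scaled 0 neutral to 100 positive control, at about 1.3% or above, every replicate too (limit read from the data); inconclusive = no clear call, values can overlap the other calls; inactive = the rest.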

The target in this experiment is Fibroblast growth factor 22 (Homo sapiens) (UniProt Q9HCT0). Description: binders of human FGF22 protein, primary screen, FGF22 synaptogenesis inhibitor project, biophysical, thermal shift, single point (AID 651658). The following applies: recombinant FGF22 thermal shift, SYPRO orange fluorescence; at 9.99 µM; active compounds read high; percent of sucrose octasulfate shift, DMSO zero.
Fibroblast growth factor 22 (Homo sapiens), sequence (Q9HCT0 whole entry, looked up): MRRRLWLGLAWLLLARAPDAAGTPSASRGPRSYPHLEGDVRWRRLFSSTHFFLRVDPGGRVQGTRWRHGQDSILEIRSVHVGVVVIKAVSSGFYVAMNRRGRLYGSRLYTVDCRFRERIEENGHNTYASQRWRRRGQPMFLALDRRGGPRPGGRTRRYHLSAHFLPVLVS
On to `COc1cccc(NC(=O)C[C@@H]2CC[C@H]3[C@@H](COc4ccc(NC(=O)C5CCOCC5)cc4C(=O)N3C)O2)c1`, for which the activity (Tm shift, normalised) was -0.165%.
As to `CCCOc1ccc(-c2c(C(=O)N/N=C/c3ccco3)nnn2-c2nonc2N)cc1`, the activity (Tm shift, normalised) was -0.098%.
The same measure for `CC=Cc1ccc2n(c1=O)C[C@H]1[C@H](CO)[C@@H](C(=O)NCc3ccncc3)N(Cc3cncnc3)[C@@H]21` (mixture of isomers): -0.145%; for `COc1ccc(C(=O)COC(=O)CNC(=O)c2cccs2)cc1Br`: -0.191%.
The same measure for `S=C(Nc1ccc(Br)cc1Cl)N1CCC2(CC1)OCCO2`: 43.8% (active); for `CCC(=O)N1[C@H](C(=O)OC)[C@@H](CO)[C@@H]2Cn3c(ccc(-c4cccc(F)c4)c3=O)[C@@H]21`: 0.191%.
For `C/C(=N\Nc1nc(N2CCOCC2)nc(N2CCOCC2)n1)c1ccc([N+](=O)[O-])cc1` the value was 0.46%; for `O=C(C[C@H]1CC[C@@H]2[C@H](COC[C@@H](O)CN2Cc2cccc(-c3ccncc3)c2)O1)N1CCOCC1`, 0.256%.
Consider `CCOc1ccc2sc(NS(=O)(=O)c3ccc(N)cc3)nc2c1`, for which the activity (Tm shift, normalised) was 0.571%.
The same measure for `O=C(Nc1ccccc1F)N[C@H]1C=C[C@H](CC(=O)N2CCCCC2)O[C@H]1CO`: 0.391%; for `C[C@@H]1CN([C@H](C)CO)C(=O)Cc2cc(NS(=O)(=O)c3cccs3)ccc2O[C@@H]1CN(C)C(=O)Nc1ccc(F)cc1`: 0.051%.
The same measure for `CNC(=O)C[C@@H]1CC[C@@H]2[C@@H](COc3ccc(NC(=O)c4ccc5c(c4)OCO5)cc3C(=O)N2C)O1`: -0.015%; for `Cc1c(CCOC(=O)CC23CC4CC(CC(C)(C4)C2)C3)sc[n+]1Cc1ccc([N+](=O)[O-])cc1`: -0.223%; for `COc1ccc2c3c(n(C)c2c1)[C@@H](CO)N(Cc1ccncc1)CC31CN(C(=O)C2CCC2)C1`: -0.256%.
The same measure for `COc1cc(/C=C(\C#N)c2nc3ccccc3[nH]2)ccc1O`: 2.24% (active).
Consider `C[C@@H]1CN([C@H](C)CO)C(=O)Cc2cc(NC(=O)Nc3cccc4ccccc34)ccc2O[C@H]1CN(C)C(=O)Nc1ccc2c(c1)OCO2`, for which the activity (Tm shift, normalised) is -0.447%.
For `C[C@H]1CN([C@@H](C)CO)S(=O)(=O)c2ccc(C3=CCCC3)cc2O[C@H]1CN(C)C(=O)Nc1ccc2c(c1)OCO2` the value was 1.26% (active).
The same measure for `COC(=O)C[C@@H]1CC[C@H]2[C@H](COc3ccc(NC(=O)c4cccs4)cc3C(=O)N2C)O1`: -0.323%.
As to `COc1ccc2c3c(n(C)c2c1)[C@H](CO)N(C(=O)NC(C)C)CC31CN(CC2CCCCC2)C1`, the activity (Tm shift, normalised) is -0.103%.
Take `O=C(O)CCCCCCC(=O)NOCc1ccccc1`: the activity (Tm shift, normalised) is -0.15%.
Take `COc1ccccc1C1SCCN1C(=O)c1ccc([N+](=O)[O-])cc1` (stereo not given): the activity (Tm shift, normalised) is 43.3% (active).
As to `COCC(=O)Nc1ccc2c(c1)[C@H]1C[C@@H](CC(=O)NCc3ccccc3F)O[C@H](CO)[C@H]1O2`, the activity (Tm shift, normalised) is -0.327%.
Turning to `CCCC(=O)Nc1ccc2c(c1)OC[C@H](C)N(Cc1ccc(F)cc1)C[C@H](C)[C@H](OC)CN(C)C2=O`, the activity (Tm shift, normalised) was -0.11%.
For `COCC(=O)Nc1ccc2c(c1)C(=O)N(C)[C@@H]1CC[C@H](CC(=O)NCC3CC3)O[C@H]1CO2` the value was 0.038%; for `COc1cccc(S(=O)(=O)N2CCCCN3[C@H](CO)[C@H](c4ccc(-c5ccncc5)cc4)[C@H]3C2)c1`, -0.25%; for `COc1ccc(CNC(=O)C2CCCC2)cc1`, -0.099%.
As to `COc1cc(C(=O)OCc2cc(=O)n3ccsc3n2)ccc1OC(C)C`, the activity (Tm shift, normalised) is 0.144%.
For `C[C@@H]1CN([C@@H](C)CO)S(=O)(=O)c2ccc(-c3ccncc3)cc2O[C@@H]1CN(C)C(=O)Nc1ccc(F)cc1` the value was 1.27% (active).
The same measure for `COc1ccc(CN2CCN(C(=O)c3cc(C4CC4)nn3-c3ccccc3)CC2)cc1F`: -0.038%.
For `O=C(CNC(=O)c1cccnc1)N/N=C/c1cc(Br)c(O)c(Br)c1` the value was 0.674%; for `CS(=O)(=O)N1CC(=O)N2[C@@H](CO)[C@@H](c3ccc(C#CCC4CCCC4)cc3)[C@@H]2C1`, -0.002%; for `COc1ccccc1-c1ccc2c(c1)O[C@@H](CN(C)C(=O)Nc1ccccc1)[C@H](C)CN([C@@H](C)CO)S2(=O)=O`, 0.048%.
As to `CC=Cc1ccc2n(c1=O)C[C@@H]1[C@@H](CO)[C@H](C(=O)N[C@@H](C)c3ccccc3)[C@H]2N1Cc1ccncc1` (mixture of isomers), the activity (Tm shift, normalised) was -0.334%.
The same measure for `O=C(N[C@H]1CC[C@@H](CCNS(=O)(=O)c2cccc(Cl)c2)O[C@@H]1CO)c1ccccc1`: -0.047%; for `O=C(Nc1ccccc1F)N1C[C@@H]2[C@H](c3ccccc31)[C@@H](CO)N2C(=O)Nc1ccccc1`: -0.294%; for `COc1cc([N+](=O)[O-])ccc1NC(=O)CN1CCCC1`: 1.49% (active).
For `COc1ccccc1CNC(=O)COc1ccc(C)nc1[N+](=O)[O-]` the value was 0.224%; for `O=C(NN1C(=O)C2C3C=CC(O3)C2C1=O)c1ccncc1` (stereo not given), 0.125%.
In the case of `COc1cccc(CN2CC3(CN(Cc4ccccn4)C3)c3c([nH]c4cc(OC)ccc34)[C@@H]2CO)c1`, the activity (Tm shift, normalised) is 0.052%.
For `O=C(/C=C/c1ccc2c(c1)OCCO2)c1ccc(O)cc1` the value was 2.05% (active); for `COc1ccc(NC(=O)CCNS(=O)(=O)c2ccc3c(c2)c(=O)n(C)c(=O)n3C)cc1OC`, -0.132%.
For `CCCNC(=O)N1CC2(CCN(C(=O)C3CC3)CC2)c2c([nH]c3cc(OC)ccc23)[C@H]1CO` the value was -0.002%; for `OCC1(Cc2ccccc2)CCN(Cc2cc3ccccc3o2)CC1`, 42.4%.
Regarding `O=C(C1CCOCC1)N1CC2(C1)[C@H](c1ccccc1)[C@H](CO)N2Cc1ccc(Cl)cc1`, the activity (Tm shift, normalised) was -0.232%.
As to `C[C@H](CO)N1C[C@H](C)[C@H](CN(C)C(=O)Nc2ccc(F)cc2)OCCCC[C@H](C)Oc2ccc(NC(=O)CCC(F)(F)F)cc2C1=O`, the activity (Tm shift, normalised) was -0.451%.
For the compound `O=C1CN(C(=O)COC(=O)/C=C/c2ccc(F)cc2)c2ccccc2N1`, the activity (Tm shift, normalised) is 0.119%.
The same measure for `COc1ccc(NC(=O)N(C)C[C@H]2Oc3cc(-c4ccncc4)ccc3S(=O)(=O)N([C@@H](C)CO)C[C@H]2C)cc1`: -0.124%; for `COc1cc(CN(C)Cc2nc3cc(C(F)(F)F)ccc3c(=O)[nH]2)ccc1OC(F)F`: -0.382%; for `C[C@H]1CN([C@@H](C)CO)C(=O)c2cc(-c3cccnc3)cnc2O[C@@H]1CN(C)C(=O)C1CC1`: 0.138%.
For `COCCNC(=O)C[C@H]1C=C[C@@H](NS(=O)(=O)c2ccc(C)cc2)[C@@H](CO)O1` the value was -0.463%; for `Cc1ccc(NC(=O)CCC(=O)c2ccc(Br)cc2)cc1`, 0.05%; for `CC(C)NC(=O)N(C)C[C@@H]1Oc2c(NC(=O)c3nc4ccccc4s3)cccc2C(=O)N([C@H](C)CO)C[C@H]1C`, 29.2% (active).
For `O=C(C[C@H]1CC[C@@H](NC(=O)Nc2ccc(F)cc2)[C@@H](CO)O1)NCCN1CCCC1` the value was -0.13%.
On to `CO[C@@H]1CN(C)C(=O)c2cc(NC(=O)C3CC3)ccc2OC[C@@H](C)N(Cc2nccs2)C[C@@H]1C`, for which the activity (Tm shift, normalised) is 0.295%.
The same measure for `O=C(C[C@@H]1CC[C@@H](NC(=O)Nc2ccc(F)cc2)[C@@H](CO)O1)NCCN1CCCC1`: -0.38%; for `Clc1cc(-c2ccc(/C=N/n3cnnc3)o2)ccc1Br`: 43.6% (active); for `CCCNC(=O)N(C)C[C@@H]1Oc2cc(-c3ccccc3)ccc2S(=O)(=O)N([C@H](C)CO)C[C@H]1C`: -0.206%.
For `CC(C)NC(=O)N1[C@H](CO)[C@H](c2ccccc2)C12CN(C(=O)Cc1ccccc1)C2` the value was -0.087%; for `CCC(=O)Nc1ccc(C(=O)N2CCN(C(=O)c3ccco3)CC2)cc1`, 44.4% (active); for `COc1ccc(NC(=O)N(C)C[C@H]2OCCCC[C@H](C)Oc3ccc(NC(=O)c4ccncc4)cc3C(=O)N([C@H](C)CO)C[C@@H]2C)cc1`, -0.473%.
The same measure for `CCc1ccccc1NC(=O)CSc1nnc(-c2ccncc2)o1`: -0.04%; for `CCC(=O)N1CCCCN2[C@H](CO)[C@@H](c3ccc(-c4cccnc4)cc3)[C@H]2C1`: 0.191%; for `Cc1ccc(S(=O)(=O)N(C)C[C@@H]2Oc3ccc(NC(=O)C4CCCCC4)cc3CC(=O)N([C@@H](C)CO)C[C@H]2C)cc1`: -0.112%.
For the compound `COC(=O)N/N=C/c1ccc(-c2ccc(Cl)c(Cl)c2)o1`, the activity (Tm shift, normalised) was -0.262%.
In the case of `S=c1[nH]nc(COc2ccccc2)n1-c1ccccc1`, the activity (Tm shift, normalised) is 43.8% (active).
Regarding `C[C@@H]1CCCCO[C@H](CN(C)S(=O)(=O)c2cccs2)[C@@H](C)CN([C@@H](C)CO)C(=O)c2cc(NC(=O)NC3CCCCC3)ccc2O1`, the activity (Tm shift, normalised) was -0.096%.
For `COc1ccc(NC(=O)N(C)C[C@H]2Oc3cc(-c4ccncc4)ccc3S(=O)(=O)N([C@H](C)CO)C[C@H]2C)cc1` the value was 0.949%; for `O=C1/C(=C/c2ccc3c(c2)OCO3)CCC/C1=C\c1ccc2c(c1)OCO2`, 26.1% (active).
For `C[C@@H]1CN([C@@H](C)CO)C(=O)Cc2cc(NC(=O)Nc3cccc4ccccc34)ccc2O[C@H]1CN(C)CC1CCCCC1` the value was 0.094%.
Regarding `COc1cccc(S(=O)(=O)N[C@@H]2CC[C@@H](CCNC(=O)Cc3ccncc3)O[C@H]2CO)c1`, the activity (Tm shift, normalised) is 0.19%.
The same measure for `C[C@H]1CCCCO[C@@H](CN(C)Cc2ccccc2)[C@@H](C)CN([C@@H](C)CO)C(=O)c2cc(NC(=O)Cc3ccccc3)ccc2O1`: -0.273%.
For `COCCN(Cc1nc(-c2ccc(C(F)(F)F)cc2)no1)C(C)C`, the activity (Tm shift, normalised) was 0.251%.
The same measure for `CCCOc1ccc(NC(=O)CC2C(=O)N(C)C(=S)N2Cc2ccc3c(c2)OCO3)cc1` (stereo not given): 2.52% (active).
In the case of `CO[C@@H]1CN(C)C(=O)c2cc(NC(=O)Nc3cccc(F)c3)ccc2OC[C@H](C)N(C)C[C@@H]1C`, the activity (Tm shift, normalised) was -0.31%.
The same measure for `CCCCN(C(=O)/C=C/c1ccco1)c1c(N)n(CC(C)C)c(=O)[nH]c1=O`: 43.9% (active).
